High-throughput results: PubChem, National Center for Advancing Translational Sciences (NCATS)
Compounds with a hit are over-represented: about 7.3% of the library has one in this group of screens.
VACV Venus inh: vaccinia inhibition (Venus reporter); Vaccinia virus Venus reporter expression, fluorescence; Potency, µM (highest dose often 36.5 µM), inactives show top-dose activity change, negative = inhibition, hits mostly inhibitors; 330,000 compounds, 0.46% hits; calls by dose curve; tested in A549 cells; also: potency is read from the fitted curve at half-maximal effect; nearly all actives have a fitted effect of over 30% in size
Vaccinia mCherry: inhibitors of vaccinia virus infection (mCherry reporter signal) | Potency, µM (series often up to 36.5 µM), without a hit: at the highest dose activity change, negative = inhibition, usual class: inhibitors | Vaccinia virus mCherry reporter infection, fluorescence | AID 720579 | 310,000 compounds, 0.63% hits; calls by dose curve; tested in A549 cells; also: potency is read from the fitted curve at half-maximal effect; nearly all actives have a fitted effect of over 35% in size
FMDV inh: blocks foot and mouth disease virus. FMDV antiviral cell-based qHTS. Potency, µM (series often up to 57.9 µM), for the others: top-dose activity change, negative = inhibition, usual class: inhibitors. 410,000 compounds, 1.2% hits. AID 1159524; calls by dose curve; tested in HEK293T cells; also: read-out not given here; potency is read from the fitted curve at half-maximal effect; nearly all actives have a fitted effect of over 45% in size
HCV inhibitor: inhibitors of hepatitis C virus infection; Huh7.5.1 HCVcc-Cre infection, luciferase reporter, 44 h; Potency, µM (series often up to 41.8 µM), for inactives: at the highest dose activity change, negative = inhibition, hits mostly inhibitors; 340,000 compounds, 3.4% hits; AID 651820; active = well fitted inhibition curve with a large enough effect; inconclusive = small, poorly fitted or top-dose-only effect, or another doubt; inactive = no such curve, though single readings can be large or run the other way; also: potency is read from the fitted curve at half-maximal effect
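Cells seeded at 1,000/well and cultured 4 h, then compounds added followed by HCVcc-Cre virus (~0.5 moi). After 44 h further culture, luciferase substrate was added, plates held 15 min at room temperature, and luminescence read for 15 sec.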
HCMV antiviral: inhibitors of human cytomegalovirus. HFF cells, HCMV-luciferase reporter, 72 h; stronger effect = lower value. 410,000 compounds, 4.5% hits. activity change, negative = inhibition, % at 57.5 µM. AID 1259415; in the data active = activity change below about -60%; inconclusive = no clear call, values can overlap the other calls; inactive = above about -39%
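Luciferase read-out from HCMV-luciferase-infected HFFs (MOI 1 PFU/cell) 72 h post infection at 37C; compounds added after 16 h cell attachment; activity normalized between buffer-only basal and Salinomycin (10uM) inhibitor controls.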
Numbers without * were called inactive; i = inactive; ? = inconclusive; · = no result shown; [ ] = another dose, or the depositor's remark. % is scaled to controls: 0 for no effect and ±100 for the full control effect.

SMILES | VACV Venus inh | Vaccinia mCherry | FMDV inh | HCV inhibitor | HCMV antiviral
CCn1c(=O)cc(SCC(=O)Nc2cccc(SC)c2)c2ccccc21 | · | · | 20µM* | ? | -32
COC(=O)c1ccccc1NC(=O)CCCn1c(=O)c2cccn2c2cccnc21 | -3% | -13% | 0% | · | 9
CCN(CC)c1ccc(/C=C/c2ccc3ccc(OC)cc3[n+]2CC)cc1 | · | · | 7.9µM* | 2.2µM* | -97*
CCCCC(=O)NC(c1ccccc1)c1ccc2cccnc2c1O (centres undefined) | ? | 1.6µM* | -4% | 2.8µM* | -100*
Cn1nnnc1SCc1nnc(-c2ccccc2Br)o1 | -17% | · | 37% | -1% | 42
COc1ccccc1OCC(=O)O | -11% | · | 0% | 20% | 55
O=C(CN1C(=O)C2(SCC(=O)N2c2ccc(F)c(F)c2)c2ccccc21)Nc1cccc(Cl)c1 (centres undefined) | -29% | -26% | ? | · | -93*
COc1ccc(C(C)=O)cc1COc1cccnc1[N+](=O)[O-] | -14% | -5% | -17% | ? | 6
Fc1ccc(CNC(=S)NC2CCCCCC2)cc1 | -8% | -10% | 30% | ? | -27
Cc1ccc(Cl)cc1N1CCN(C(=O)c2cc3ccc4cccnc4c3[nH]2)CC1 | -3% | -6% | -11% | · | -70*
Cc1ccc(OCC(=O)Nc2ccc(S(=O)(=O)Nc3ncccn3)cc2)c(C(C)(C)C)c1 | 13% | -10% | -25% | · | 2
COc1ccc(-c2cn(-c3ccc(Br)cc3)c3[n+]2CCS3)cc1 | -18% | -10% | ? | -25% | -90*
C=CC[n+]1c(-c2ccc(C)cc2)csc1Nc1c(C)n(C)n(-c2ccccc2)c1=O | -12% | -27% | -18% | -27% | ?
Cc1cc(C)c(O)c(-c2n[nH]c3c2C(c2cccc(O)c2)N(Cc2ccco2)C3=O)c1 (centres undefined) | ? | 10µM* | -20% | 11µM* | -28
COc1ccc2c(c1)-c1nc(-n3ncc(C(=O)N(C)CCO)c3C3CC3)ncc1CC2 | -14% | -16% | 35% | · | ·
COc1ccccc1NC(=O)CSc1nnc(C)s1 | -10% | -12% | 15% | 13% | 11
Fc1ccc(NC(=S)NN=Cc2ccccc2Cl)cc1 | -2% | -25% | 5% | -28% | -16
COc1ccccc1OCCN1CSC(=S)N(C)C1 | -11% | -19% | ? | 20% | -74*
COc1ccc(CCNC(=S)Nc2ccc(C)cc2C)cc1 | · | · | 16% | ? | -76*
COc1ccc(-c2nc(C)c(C(C)=O)n2O)cc1 | · | · | 19% | -6% | 94
COC(=O)C1=C(C)N(Cc2ccc(C(F)(F)F)cc2)C(=NCC2CC2)NC1c1cccc(Cl)c1 (centres undefined) | · | · | · | · | -102*
COc1ccc(CNC(=O)c2cc(-c3ccc(C)cc3)nc3n[nH]c(-c4ccc(Br)cc4)c23)cc1 | -4% | -6% | -25% | · | 12
CN(C)CCN(Cc1ccccc1)S(=O)(=O)c1ccc(-c2cc(C(F)(F)F)on2)s1 | -25% | i | -22% | · | -100*
Cc1ccccc1-c1nc(CN2CCC(C(=O)NC3CCCCC3)CC2)c(C)o1 | -8% | i | -14% | -4% | -29
CCCCC(=O)N(C)c1c(CC)nc2c(OCc3ccc(C(F)(F)F)cc3)cccn12 | -30% | -13% | ? | · | -23
SMILES | VACV Venus inh | Vaccinia mCherry | FMDV inh | HCV inhibitor | HCMV antiviral
COc1ccc(OC)c(NC(=O)COC(=O)c2c3c(nc4ccccc24)CCCC3)c1 | · | · | ? | 0.89µM* | -32
N[C@](CC1c2ccccc2Oc2ccccc21)(C(=O)O)[C@@H]1C[C@@H]1C(=O)O | · | · | 6% | · | ·
Cc1nc2sc(-c3ccccc3)cc2c(=O)n1N | · | · | 40µM* | -23% | 0
CCCOc1ccc(C(=O)C(CN2CCCC2)c2ccccc2)cc1 (centres undefined) | 10µM* | ? | 18µM* | ? | -82*
CCN=c1scc(-c2cccs2)n1/N=C/c1cc(OC)ccc1O | -14% | -2% | -52% | 5µM* | -95*
COc1ccc(C2=NN(C(=O)COC(=O)c3ccc(S(C)(=O)=O)c([N+](=O)[O-])c3)C(c3ccco3)C2)cc1 (centres undefined) | ? | 11µM* | 25µM* | ? | 42
